About 83,000 compounds went through this panel and 20% of them were active in at least one assay; those are over-represented in the sample as a whole.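 Values shown are percent growth following 48 h exposure of cells in 96-well plates to a single concentration of compound; below 10 was considered active.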 Unmarked numbers belong to inactive results. Calls of active or inactive are those of the source.
The compounds below were run on HCT-116 colon (assay: NCI-60 one-dose screen, 48 h (100 = growth as untreated, 0 = no growth, -100 = all killed)). Conditions: 10 µM unless noted.
Protocol: Growth inhibition of the HCT-116 human tumor cell line is measured as a screen for anti-cancer activity. Cells are grown in 96 well plates and exposed to the test compound for 48 hours. Compounds are tested at a single concentration, which is 10^-5 M for most compounds. The reported endpoint is percent growth (GI% or GIPRCNT), where numbers from 0 - 100% represent growth inhibition, and numbers from -100% - 0 represent cell death. For example, a value of 40 represents 60% growth inhibition. A value of 0 means no net growth occurred over the course of the experiment. A value of -40 indicates 40% of cells at the beginning of the experiment died by the end of the experiment. A value of -100 means all cells are dead at the end of the experiment.
NCI-60 Human Tumor Cell Lines Screen was performed using the standard one-dose NCI protocol, which is described in more detail at https://dtp.cancer.gov/discovery_development/nci-60/default.htm.
Compounds with GIPRCNT values below 10 were considered active. Activity score was based on GIPRCNT using the following formula: […]
Score is 0 for GIPRCNT values of 100 or above, 50 for GIPRCNT values of 0, and 100 for GIPRCNT values of -100.
For C(=C\c1nccc2c1[nH]c1ccccc12)/c1ccccc1, the growth was 21.5%. COc1cc(C=Nc2oc(-c3ccccc3)c(-c3ccccc3)c2C#N)cc(CN2CCCCC2)c1O was tested, and the growth was 95%. Compound Oc1cccc(-c2nc(N3CCOCC3)c3c4c(sc3n2)CCCC4)c1 has a growth of 66.5%. With COc1ccc(/C=C2\Oc3cc(OCCCCN4CCCC4)ccc3C2=O)cc1 the growth was 5.32% (active). Cn1cc(-c2nonc2-c2cn(C)c3ccc(F)cc23)c2cc(F)ccc21 showed a growth of 28.2%. For CC1(C)CC[C@]2(C(=O)Nc3ccccn3)CC[C@]3(C)C(=CC[C@@H]4[C@@]5(C)C/C(=C/c6cccnc6)C(=O)C(C)(C)[C@@H]5CC[C@]43C)[C@H]2C1, the growth was 11.4%. In the case of CCCOc1ccc2nc(NC(=O)OC)[nH]c2c1, the growth is reported as 9.34% (active). CCN1CCN(c2nc(NCCNc3ccnc4cc(Cl)ccc34)c3ccccc3n2)CC1 was tested, and the growth was 1.44% (active). Nc1n[nH]c2ccc([C@@H]3Nc4cc5c(cc4[C@H]4C6CCC(C6)[C@@H]34)C(=O)NC5)cc12 (stereo not given in full) was tested, and the growth was 6.53% (active). OCCNc1nccc(N2CCN(c3ccnc4cc(Cl)ccc34)CC2)n1 showed a growth of 47.1%. COc1cc(-c2nc(C(=O)NCC(=O)NO)nn2-c2ccc(Cl)cc2)cc(OC)c1OC showed a growth of 101%. With c1ccc(-c2cc3n4c(-c5ccccc5)nn(-c5ccccc5)c4cnc-3n2)cc1 the growth was 30.9%. Work on Cc1ccc2c(C(C[N+](=O)[O-])c3ccco3)c(-c3ccccc3)[nH]c2c1 (stereo not given) yielded a growth of 19.6%. For O=C1/C(=C/N2N=C(c3ccc4ccccc4c3)CC2c2ccccc2O)SC(=S)N1c1cccnc1 (stereo not given), the growth was 10.9%. For C#CCOc1ccc2ncnc(Nc3cccc(CNC(=O)CCl)c3)c2c1, the growth was 26% [8.25 µM]. With COc1ccc(-n2nc(C)c3c(Nc4ccc(NC(=O)Nc5cccc(C(F)(F)F)c5)cc4)ncnc32)cc1 the growth was 1.52% (active). With COc1ccc(/C=C/c2nc3ccccc3nc2/C=C/c2ccc(OC)cc2)cc1 the growth was 89%. Compound O=C1Nc2c(ccc(Cl)c2Cl)/C1=C\c1ccc(C(F)(F)F)cc1 has a growth of 68.2%. N#CCCN=Nc1c(O)[nH]c2ccc(F)cc12 showed a growth of 95.1%. Cc1cc(N2CCCCCC2)nc(NC2CCCC(Nc3ccnc4cc(Cl)ccc34)C2)n1 (stereo not given) was tested, and the growth was -95.9% (active). Work on COc1ccc(CN2c3ccccc3Sc3ccccc32)cc1O yielded a growth of 12.9%. O=C(CCN1C(=O)/C(=C/c2ccc(Cl)cc2)SC1=S)NCCCN1CCOCC1 was tested, and the growth was 98.7%. For COC(=O)c1ccc(NC(=O)c2ccc(-c3cccc([N+](=O)[O-])c3)o2)cc1, the growth was 96%. For COc1ccc(NC2=C(Sc3nc(C)cc(C)n3)C(=O)N(Cc3ccccc3)C2=O)cc1Cl, the growth was 76.9% [30 µM]. In the case of O=C1Nc2ccc(Br)cc2C12Oc1ccccc1C1CC(c3ccc(F)cc3)=NN12 (stereo not given), the growth is reported as 92.3%. Compound CC(C)(O)c1cn(CCCCN2C(=O)C(=O)c3ccccc32)nn1 has a growth of 101%. With NC(=O)c1cc(Br)ccc1NC(=O)/C=C/c1ccccc1 the growth was 38%. Cc1oc(-c2ccc(Cl)cc2Cl)cc1C(=O)Nc1nccs1 was tested, and the growth was 67.2%. O=C1c2c(O)cc(O)cc2-c2c(-c3ccc(O)cc3)oc3cc(O)cc1c23 was tested, and the growth was 32.5%. With COc1ccc(Nc2cc(C)nc(N3CCN(c4ccnc5cc(Cl)ccc45)CC3)n2)cc1 the growth was 0.65% (active). Compound COc1ccc2c(c1)CC/C(=C\c1cncc(Br)c1)C2=O has a growth of 65.8%. CC[C@]1(O)C[C@@H]2CN(CCc3c([nH]c4ccccc34)[C@@](C(=O)OC)(c3cc4c(cc3OC)N(C)[C@H]3[C@@](O)(C(N)=O)[C@H](O)[C@]5(CC)[C@@H]6C[C@@H]6CN6CC[C@]43[C@@H]65)C2)C1 was tested, and the growth was 6.89% (active). With C[n+]1ccccc1/C=C/c1ccc2cccc(O)c2n1 the growth was 97%. CC(C)(C)c1cc(/C=N\NC(=O)/C=C/C=C/c2ccc3c(c2)OCO3)c(O)c(C(C)(C)C)c1 showed a growth of 87.7%. In the case of Cn1ncc2c(=O)nc3c(-c4ccccc4)n[nH]n3c21, the growth is reported as 97.6%. C=CC(=O)Nc1cccc(-c2nc(SC)nc(Nc3cccc(OC)c3)c2C#N)c1 gave a growth of 54.4%. Compound N#Cc1nnn(-c2ccc(S(N)(=O)=O)cc2)c1NC(=O)CCl has a growth of 94.6%. FC(F)(F)c1nc2c(NCc3ccc(-c4ccccc4)cc3)cccc2[nH]1 was tested, and the growth was 74.1%. For COc1ccc(/C=C/C(=O)c2ccc(O)c(CN3CCN(c4cc5c(cc4F)c(=O)c(C(=O)O)cn5C4CC4)CC3)c2)cc1, the growth was 9.41% (active). For COc1ccc(S(=O)(=O)N2CCCCC2)cc1NC(=O)c1[nH]c(C)c2c1CCCCC2=O, the growth was 17.6%.

Reference: PubChem BioAssay (NCI)
